Reference: PubChem BioAssay (Tox21)
Results filed as inconclusive are left out. Where a call stands in place of a potency, no number is given. Active and inactive are the calls of the source. Calls come from the whole dose curve; as a rule, active = well fitted cell-killing curve with a large enough effect in the repeat runs; inconclusive = weak or mixed curves, or effect the other way; inactive = flat fitted curve, though single readings scatter.

experiment: qHTS assay to identify small molecule agonists of the constitutive androstane receptor (CAR) signaling pathway - cell viability counter screen (AID 1224836); conditions: HepG2-CYP2B6-hCAR viability, CellTiter-Fluor, 23 h, PK11195 added to every well; series mostly up to 92.4 µM; note: nearly all actives have a fitted effect of over 45% in size
Source text: U.S. Tox21 Program National Center for Advancing Translational Sciences [NCATS] NIH Chemical Genomics Center [NCGC] U.S. Environmental Protection Agency [EPA] National Institutes of Environmental Health Sciences [NIEHS] National Toxicology Program [NTP] U.S. Food and Drug Administration [FDA] Tox21 Assay Overview: The constitutive androstane receptor (CAR) is a nuclear receptor which regulates multiple drug metabolizing enzymes (DMEs) and transporters. Activating CAR will generally increase the transcription and subsequent translation of CYP2B6 and CYP3A4. These two DMEs represent about 50% of the drug metabolizing potential in the body. […] Recently, there have also been studies performed indicating CARs role in energy metabolism and cancer therapy. Therefore, inducing CARs activity could have a potential effect on diabetes and cancer. Identifying environmental toxins and compounds which modulate CAR, through the use of the Tox21 10K compound collection, will be an important step in determining the toxicity and potential therapeutic effects these factors will have on the human body. To differentiate true CAR agonists from cytotoxic substances, the assay is multiplexed with a cell viability assay.
Tox21 Assay Protocol Summary: A double-stable (hCAR and CYP2B6-2.2kb) transfected cell line, derived from human hepatoma (HepG2) cells, was utilized for the duration of the quantitative high-throughput screens. The HepG2-CYP2B6-hCAR cells were dispensed at 2500 cells/4 uL/well in 1536-well white solid bottom plates using a Multidrop Combi. After the assay plates were incubated at 37 C/5% CO2 for 4 hrs, 23 nL of compounds at 15 concentrations (from 5-48 columns) or positive control (from 1 to 4 columns) were transferred to the assay plates using a Pintool station. One uL of PK11195 (final concentration = 0.75 uM) was added, using a Flying Reagent Dispenser, inside each well. After a 23 hr incubation period at 37 C/5% CO2, 1 uL of CellTiter-Fluor reagent was added into each well of the assay plates using a Flying Reagent Dispenser. The fluorescence intensity in the plates was then measured using a ViewLux plate reader.

Row | Structure (SMILES) | Potency
1 | COC(=O)/C=C(/C)N | inactive
2 | CN1CCN(c2c(F)cc3c(=O)c(C(=O)O)cn4c3c2SCC4)CC1 | inactive
3 | CCCCCCCCCC#N | inactive
4 | COc1ccccc1OCC(O)COC(N)=O (stereo not given) | inactive
5 | CCOc1ccc(NS(=O)(=O)c2ccc(N)cc2)nn1 | inactive
6 | Cc1ncc(CO)c(CN)c1O | inactive
7 | CCCC1CCC(=O)O1 (stereo not given) | inactive
8 | c1ccc(CN(CC2=NCCN2)c2ccccc2)cc1 | inactive
9 | CC(=O)O[C@H]1CC[C@@]2(C)C(=CC[C@@H]3[C@@H]2CC[C@]2(C)C(C(C)=O)=CC[C@@H]32)C1 | inactive
10 | O=C1CCCCC1C1CCCCC1 (stereo not given) | inactive
11 | CO[C@@]1(NC(=O)CSCC#N)C(=O)N2C(C(=O)O)=C(CSc3nnnn3C)CS[C@@H]21 | inactive
12 | OCc1c2ccccc2cc2ccccc12 | inactive
13 | C=CC1CO1 (stereo not given) | inactive
14 | CCOC(=O)c1ccccc1O | inactive
15 | NC(=O)NS(=O)(=O)c1ccc(Cl)cc1 | inactive
16 | NCCC(O)(P(=O)(O)O)P(=O)(O)O | inactive
17 | CC(=O)Nc1ccc(C)c(Cl)c1 | inactive
18 | CCOC(=O)c1cc(=O)c2c(OCC(COc3cccc4oc(C(=O)OCC)cc(=O)c34)OC(=O)[C@@H](N)CCCCN)cccc2o1 | inactive
19 | CCN(CCCc1ccccc1)CCCc1ccccc1 | inactive
20 | CC(C)(C)C1CCCCC1=O (stereo not given) | inactive

Row | Structure (SMILES) | Potency
21 | CCCCNc1ccc(C(=O)OCCN(CC)CC)cc1 | inactive
22 | CCOC(=O)CS | inactive
23 | CCc1cc2cc(OC)c(OC)cc2c(Cc2ccccc2)n1 | inactive
24 | OCCN1CCN(CCO)CC1 | inactive
25 | Cc1c(N)cccc1N | inactive
26 | N#CSCC(=O)O | inactive
27 | CC(C)=CCC[C@](C)(O)[C@@H]1CC=C(C)CC1 | inactive
28 | CC(C)(C)c1ccc(OC(=O)c2ccccc2O)cc1 | inactive
29 | CC1=C(CC(=O)O)c2cc(F)ccc2/C1=C\c1ccc(S(C)(=O)=O)cc1 | inactive
30 | CCN[C@H]1CN(CCCOC)S(=O)(=O)c2sc(S(N)(=O)=O)cc21 | inactive
31 | COc1ccc(Nc2ccc(OC)cc2)cc1 | inactive
32 | COC(=O)C(C)O (stereo not given) | inactive
33 | CC/C=C\CCOC(=O)C(C)C | inactive
34 | O=C1N(c2ccccc2)c2ccccc2C1(Cc1ccncc1)Cc1ccncc1 | inactive
35 | CCC(=O)Nc1ccc(O)cc1 | inactive
36 | O=C(CC(=O)C(F)(F)F)c1ccccc1 | inactive
37 | NCCCN1CCN(CCCN)CC1 | inactive
38 | CCCCNc1cc(C(=O)O)cc(S(N)(=O)=O)c1Oc1ccccc1 | inactive
39 | CCNCCO | inactive
40 | CC(=O)OC(C)OC(C)=O | inactive
